UCHL1 block: human UCHL1 deubiquitinase inhibition | P09936 | purified UCHL1, Ub-rhodamine cleavage fluorescence | inhibition, % at 20 µM | 0.2% of 47,000 active
USP28 inh: blocks human USP28 ubiquitin-rhodamine cleavage; Q96RU2; AID 1645857; 3% of 47,000 active; inhibition, % at 25 µM; purified USP28, Ub-rhodamine cleavage fluorescence, 30 min
USP7 inh: human USP7 deubiquitinase inhibition. Q93009. purified USP7, Ub-rhodamine cleavage fluorescence. inhibition, % at 20 µM. 0.3% of 47,000 active. AID 1645854
OTUD3 block: inhibitors of human OTUD3 deubiquitinase; purified OTUD3, Ub-rhodamine fluorescence, 2 h; inhibition, % at 25 µM; 0.7% of 47,000 active; AID 1645858
USP8 block: human USP8 deubiquitinase inhibition; 4.2% of 47,000 active; AID 1645853; inhibition, % at 20 µM; P40818; purified USP8, Ub-rhodamine cleavage fluorescence, 30 min
USP10 block: human USP10 deubiquitinase inhibition; Q14694; purified USP10, Ub-rhodamine fluorescence, 60 min; inhibition, % at 20 µM; 1.1% of 47,000 active; AID 1645856
Active calls of the source: *; nt = no result given. Only some compounds are listed: those with a hit (about 6.8% of all), similar ones and a draw of the others. Rule as the data show it: active = inhibition above about 30%; inactive = the rest.

SMILES	UCHL1 block	USP28 inh	USP7 inh	OTUD3 block	USP8 block	USP10 block
COc1ccc(-c2cc(C(=O)NCCc3ccc(S(N)(=O)=O)cc3)c3ccccc3n2)cc1	0	20	13	-19	53*	29
Cc1ccccc1OCCCn1c(C2CC(=O)N(Cc3ccccc3)C2)nc2ccccc21 (centres undefined)	10	15	-4	20	9	18
Cc1cc(N2C(=O)c3oc4ccc(F)cc4c(=O)c3C2c2cccc(OCc3ccccc3)c2)no1 (centres undefined)	0	1	1	0	-4	2
O=C(Nc1ccc(Cl)cc1)c1cc(-c2ccccn2)n[nH]1	4	8	8	9	-13	2
NC(N)=NCCC[C@@H](NC(=O)C1CCN(C(=O)[C@@H](Cc2ccccc2)NC(=O)OCc2ccccc2)CC1)C(=O)O	-2	-2	-6	-5	-18	0
O=C(Nc1cccc(S(=O)(=O)NC2=NCCC2)c1)c1cc(-c2ccccc2)n[nH]1	2	42*	-2	9	4	1
CCn1nccc1C1CCCN1S(=O)(=O)c1ccccc1[N+](=O)[O-] (centres undefined)	-3	-7	-2	-1	-174	-3
Cc1ccc(CSc2nc3c(c(N(C)C)n2)CCCC3)cc1	7	47*	12	24	21	8
CC(NC(=O)c1ccccc1)c1nc2ccccc2n1CC(=O)Nc1ccc(F)cc1 (centres undefined)	4	8	7	15	66*	20
Cc1cc(C)c(O)c(-c2cc(C(=O)Nc3ccccc3Cl)[nH]n2)c1	5	19	19	11	97*	25
O=C(O)c1cccc(NC(=O)c2ccccc2NC(=O)c2ccc([N+](=O)[O-])cc2)c1	-2	-21	-1	-10	1	3
O=C(CN1C=NC2=NS(=O)(=O)c3ccccc3N21)Nc1cc(F)ccc1F	0	10	3	12	23	2
Cc1sc2nc(SCC(=O)Nc3cccc(F)c3)n(Cc3ccco3)c(=O)c2c1C	2	10	3	5	4	0
Cc1nn(-c2ccccc2)c2[nH]c(=O)c(CNCc3ccccc3Cl)cc12	-1	-1	1	-10	72*	1
O=C(C1CCOCC1)N1CCCCCC1C1CCN(Cc2nnnn2C2CC2)CC1 (centres undefined)	-2	-4	0	-8	-6	-2
O=C(Nc1ccccn1)c1noc2c1CCc1sccc1-2	-1	3	-3	-9	88*	5
COc1cccc(C2CCNc3ccccc3N2)c1 (centres undefined)	-4	-23	-19	-22	74*	-8
Cc1cc2cc(CNC(=O)c3ccccc3C(=O)O)ccc2n1C	-13	-19	-17	-22	56*	-8
CNC(=O)N1CCC(n2c(C)nc(C(=O)Nc3ccc(C)cc3)c2C)CC1	-3	-6	-1	-7	-20	0
CCCn1c(NC(=O)Cc2coc3cc(OC)ccc23)nc2ccccc21	-8	-21	-21	-20	61*	-2
COc1cc(C2CCN(C(=O)Nc3cccc(C#N)c3)CC2)on1	-2	-4	0	4	7	-1
COc1ccc(CN2CCCC23CCCN(C(=O)CCc2cccnc2)C3)cc1F (centres undefined)	0	93*	1	44*	-73	-1
COc1ccccc1CNc1nc(-c2nnc(-c3ccccc3)o2)nc2ccccc12	11	3	13	4	36*	7
O=c1c2ccsc2ncn1Cc1ccccc1F	0	32*	nt	-8	2	0
Cc1nc(C2CCCN2S(=O)(=O)c2cccc3cccnc23)n[nH]1 (centres undefined)	-7	-6	0	0	-21	0
SMILES	UCHL1 block	USP28 inh	USP7 inh	OTUD3 block	USP8 block	USP10 block
Oc1ccc(Br)cc1CNc1ccc(F)cc1	6	60*	-80	8	85*	8
Cc1ccccc1CNC(=O)c1nc(N2CCCCC2)c2cn(C)nc2n1	1	14	3	6	11	-8
CN(C(=O)Cn1c(=O)nc(N(C)c2ccccc2)c2ccccc21)c1ccccc1	1	10	2	10	9	0
COc1ccc(-c2nsc(NC(=O)Cc3cccc4ccccc34)n2)cc1OC	4	33*	4	-7	4	-9
N#Cc1ccccc1Cn1c(=O)n(Cc2ccco2)c(=O)c2ccccc21	3	38*	-9	20	8	13
O=C(Nc1sc2c(c1C(=O)NCc1cccnc1)CCCC2)c1csnn1	7	38*	5	16	-17	12
Cc1ccc(NC(=O)C2CCN(C(=O)c3cc(-c4ccncc4)n[nH]3)CC2)cc1Cl	4	37*	3	39*	17	-2
CC(C)n1cc(C(=O)N2CCc3nc4ccccc4c(=O)n3CC2)cn1	1	4	5	7	16	0
O=C(CSc1n[nH]c(-c2cc(Br)ccc2O)n1)NCCc1ccccc1	5	25	-14	11	81*	17
CN1CCN(C(=O)c2oc3ccccc3c2NC(=O)c2ccc(F)cc2)CC1	4	11	1	12	41*	-1
Cc1nc(C2CCCCN2C(=O)C2CCC2)nc2c1CCC(=O)N2Cc1ccccn1 (centres undefined)	3	8	7	4	1	0
Brc1ccc(Sc2cnns2)cc1	0	38*	-153	17	16	6
Cc1ccc(CCNC(=O)c2cc(Nc3ccccc3)nc3ccccc23)cc1	0	-9	-3	-10	-11	1
CCOC(=O)c1cc2c(ccn2C)n1Cc1ccc2ccccc2n1	-12	-1	-25	-33	57*	-7
Cc1cccc(OCC(=O)NCC(c2ccco2)N2CCOCC2)c1 (centres undefined)	5	nt	-2	5	0	-2
Cc1c(Cc2ccccc2)c(=O)oc2cc(OCc3nn[nH]n3)ccc12	2	44*	-41	17	-6	19
COC(=O)c1cc2sccc2n1CC(=O)Nc1cccc(SC)c1	2	17	5	2	1	4
CS(=O)(=O)N1CCc2cc(C(=O)N(Cc3ccccc3)Cc3ccccc3)ccc21	6	9	-2	3	-11	11
O=C(Cn1c(=O)c2ccccc2n(CC(=O)Nc2cccc(F)c2)c1=O)NCCc1ccccc1	2	20	17	25	-39	30*
CSc1nc2ncn(CC(=O)Nc3cccc(Cl)c3)c(=O)c2s1	0	1	4	4	33*	0

From PubChem
